Assay [1] concerns the target Peroxisome proliferator-activated receptor gamma (Homo sapiens) (UniProt P37231). The assay is described as follows: qHTS assay for small molecule agonists of peroxisome proliferator-activated receptor gamma signaling (AID 588536; active = well fitted curve in the direction sought with a large enough effect in the signal ratio, with a control signal flat, not every such curve was filed as active; the % refers to the signal ratio). The essentials: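 Using GeneBLAzer HEK293 cells, response was quantified by CCF4 fluorescence and normalized between basal DMSO (0%) and rosiglitazone 2 uM (100%); curves yielded half-maximal stimulation concentration and efficacy.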
(In qHTS, concentration-response curves come from the screen itself.)

The target in assay [2] is Vitamin D3 receptor (Homo sapiens) (UniProt P11473). The assay is described as follows: qHTS assay for small molecule antagonists of vitamin D receptor signaling (AID 588541; calls by dose curve;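 also: receptor activated by calcitriol during compound treatment; series mostly up to about 77 µM; % is scaled to controls: 0 for no effect and ±100 for the full control effect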). In short, it runs like this: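 VDR-UAS-bla HEK293T cells in 2% charcoal-stripped FBS were stimulated with 1-alpha,25-dihydroxyvitamin D3 (3 nM final) plus compound for 16 h at 37 C. The beta-lactamase CCF4 readout was normalized to 50 nM agonist and DMSO, and Hill fits gave IC50.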
Sequence of Vitamin D3 receptor (Homo sapiens) (P11473 whole entry, looked up): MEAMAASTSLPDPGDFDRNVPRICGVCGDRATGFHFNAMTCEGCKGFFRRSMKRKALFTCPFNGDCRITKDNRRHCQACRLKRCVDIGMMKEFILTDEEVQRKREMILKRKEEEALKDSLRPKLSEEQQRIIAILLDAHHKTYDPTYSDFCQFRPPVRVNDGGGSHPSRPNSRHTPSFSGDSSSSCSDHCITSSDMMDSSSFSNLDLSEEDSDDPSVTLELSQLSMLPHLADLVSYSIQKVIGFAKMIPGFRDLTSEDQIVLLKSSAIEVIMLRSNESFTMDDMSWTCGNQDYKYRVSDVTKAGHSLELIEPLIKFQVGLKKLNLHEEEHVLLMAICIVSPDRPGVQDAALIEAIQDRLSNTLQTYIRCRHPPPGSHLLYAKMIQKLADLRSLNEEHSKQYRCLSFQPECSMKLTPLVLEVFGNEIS

For assay [3] the target is unchanged. In words: qHTS assay for small molecule agonists of vitamin D receptor signaling (AID 588543; calls by dose curve). The essentials: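 VDR-UAS-bla HEK293T cells, 2000/well, 2% charcoal-stripped FBS; compound titration 16 h at 37 C; CCF4 beta-lactamase ratio read. Normalized to 50 nM 1-alpha,25-dihydroxyvitamin D3 (100%) and DMSO; Hill fit gives EC50, efficacy.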
Assay [4] is described as follows: qHTS assay for small molecule agonists of retinoid X receptor alpha signaling (AID 588544; calls by dose curve). The following applies: HEK293T RXRa-UAS-bla, beta-lactamase reporter, 18 h; 530 nm emission.
For assay [5], the target named is Retinoic acid receptor RXR-alpha (Homo sapiens) (UniProt P19793). Described as above.
Sequence of Retinoic acid receptor RXR-alpha (Homo sapiens) (P19793 whole entry, looked up): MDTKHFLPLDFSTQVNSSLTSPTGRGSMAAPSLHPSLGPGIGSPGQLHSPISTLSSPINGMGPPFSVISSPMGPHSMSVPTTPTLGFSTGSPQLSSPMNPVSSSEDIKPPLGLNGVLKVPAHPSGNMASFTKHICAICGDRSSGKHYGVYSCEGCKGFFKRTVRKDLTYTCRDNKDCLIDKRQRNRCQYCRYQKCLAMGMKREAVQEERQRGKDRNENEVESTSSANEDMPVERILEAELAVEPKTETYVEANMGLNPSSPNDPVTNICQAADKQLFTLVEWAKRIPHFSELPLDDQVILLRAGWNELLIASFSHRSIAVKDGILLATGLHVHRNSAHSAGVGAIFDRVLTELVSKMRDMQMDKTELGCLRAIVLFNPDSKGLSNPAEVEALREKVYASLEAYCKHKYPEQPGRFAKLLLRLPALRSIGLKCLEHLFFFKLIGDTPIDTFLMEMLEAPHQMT
Assay [6] deals with Thyroid hormone receptor beta (Homo sapiens) (UniProt P10828). In words: qHTS assay for small molecule agonists of thyroid hormone receptor beta signaling (AID 588545; calls by dose curve). In short, it runs like this: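 In this cell-based screen, titrated compounds act on HEK 293 cells held in medium with 2% charcoal/dextran FBS, NEAA and pyruvate for 18 hrs at 37 C. Responses are expressed relative to T3 (10 nM) as 100% and basal DMSO as 0%.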
Sequence of Thyroid hormone receptor beta (Homo sapiens) (P10828 whole entry, looked up): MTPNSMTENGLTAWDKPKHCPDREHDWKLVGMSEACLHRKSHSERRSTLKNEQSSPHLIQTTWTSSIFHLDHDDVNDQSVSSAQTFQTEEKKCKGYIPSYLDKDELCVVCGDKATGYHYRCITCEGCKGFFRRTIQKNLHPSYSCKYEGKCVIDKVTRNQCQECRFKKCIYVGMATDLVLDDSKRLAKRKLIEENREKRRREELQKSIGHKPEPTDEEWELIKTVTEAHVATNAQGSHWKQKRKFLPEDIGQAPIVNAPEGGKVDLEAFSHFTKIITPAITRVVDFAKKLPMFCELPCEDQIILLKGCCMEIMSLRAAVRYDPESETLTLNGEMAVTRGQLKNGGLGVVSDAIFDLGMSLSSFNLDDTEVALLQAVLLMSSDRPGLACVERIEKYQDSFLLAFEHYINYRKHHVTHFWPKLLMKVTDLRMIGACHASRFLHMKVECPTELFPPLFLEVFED

Assay [7] can be described thus: qHTS assay for small molecule antagonists of retinoid X receptor alpha signaling (AID 588546; active = well fitted inhibition curve with a large enough effect in the signal ratio, with a control signal flat, not every such curve was filed as active; the % refers to the signal ratio;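 also: cells stimulated with 9-cis-retinoic acid as agonist; % is scaled to controls: 0 for no effect and ±100 for the full control effect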). The following applies: HEK293T RXRa-UAS-bla, beta-lactamase ratio, antagonist mode; measured here: W530 green channel, cytotoxicity proxy. In short, it runs like this: (§1)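 Beta-lactamase reporter inhibition, read as CCF4 fluorescence ratio (ex 405, em 460/530 nm) after 2 h at RT. HEK293T UAS-bla cells, 2500/well, were stimulated with 9-cis-RA at 500 or 100 nM final alongside test compound for 18 h at 37 C.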

Assay [8] deals with Retinoic acid receptor RXR-alpha (Homo sapiens) (UniProt P19793). The description is as above. Particulars: HEK293T RXRa-UAS-bla, beta-lactamase ratio, antagonist mode. In short, it runs like this:
as §1

The target of assay [9] is Thyroid hormone receptor beta (Homo sapiens) (UniProt P10828). In words: qHTS assay for small molecule antagonists of thyroid hormone receptor beta signaling (AID 588547; active = well fitted inhibition curve with a large enough effect in the signal ratio, with a control signal flat, not every such curve was filed as active; the % refers to the signal ratio;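 also: cells stimulated with 0.4 nM T3 agonist during compound exposure; series mostly up to about 77 µM; % is scaled to controls: 0 for no effect and ±100 for the full control effect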). The following applies: TR-UAS-bla HEK293, beta-lactamase ratio, antagonist mode, 18 h. The essentials:
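TR-UAS-bla GripTite HEK293 cells in 2% charcoal/dextran FBS medium; compounds 0.59 nM to 92 uM with T3 at 0.4nM final, 18 h at 37 C. Beta-lactamase read by CCF4 fluorescence (460/530 nm); Hill fits gave IC50 and efficacy.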

For assay [10], the target named is Voltage-gated inwardly rectifying potassium channel KCNH2 (Homo sapiens) (UniProt Q12809). In words: qHTS Assay for Small Molecule Inhibitors of the Human hERG Channel Activity (AID 588834).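 Also: top concentration of the series differs between compounds; % is scaled to controls: 0 for no effect and ±100 for the full control effect; lower thallium flux fluorescence means stronger hERG block; nearly all actives have a fitted effect of over 50% in size.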 The essentials:
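Thallium serves as surrogate for K+ influx through BacMam-delivered hERG in U2OS cells. Compounds are added for about 10 minutes after dye loading; stimulation buffer then starts flux, monitored kinetically on FDSS.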

The target in assay [11] is Luciferin 4-monooxygenase (Photinus pyralis) (UniProt P08659). In words: Biochemical firefly luciferase enzyme assay for NPC (AID 624030).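 Also: purified P. pyralis luciferase at 10 nM with luciferin and ATP substrate; series mostly up to about 59 µM; 0% = DMSO and -100% = full luciferase inhibition by PTC124 control; nearly all actives have a fitted effect of over 70% in size.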 The essentials: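 Purified P. pyralis luciferase at 10 nM in 50 mM Tris Acetate (final), luminescence read within 5 minutes of enzyme addition to compounds. Activity normalised to PTC124 versus DMSO; concentration-response curves classed by r2, magnitude and activity.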
Sequence of Luciferin 4-monooxygenase (Photinus pyralis) (P08659 whole entry, looked up): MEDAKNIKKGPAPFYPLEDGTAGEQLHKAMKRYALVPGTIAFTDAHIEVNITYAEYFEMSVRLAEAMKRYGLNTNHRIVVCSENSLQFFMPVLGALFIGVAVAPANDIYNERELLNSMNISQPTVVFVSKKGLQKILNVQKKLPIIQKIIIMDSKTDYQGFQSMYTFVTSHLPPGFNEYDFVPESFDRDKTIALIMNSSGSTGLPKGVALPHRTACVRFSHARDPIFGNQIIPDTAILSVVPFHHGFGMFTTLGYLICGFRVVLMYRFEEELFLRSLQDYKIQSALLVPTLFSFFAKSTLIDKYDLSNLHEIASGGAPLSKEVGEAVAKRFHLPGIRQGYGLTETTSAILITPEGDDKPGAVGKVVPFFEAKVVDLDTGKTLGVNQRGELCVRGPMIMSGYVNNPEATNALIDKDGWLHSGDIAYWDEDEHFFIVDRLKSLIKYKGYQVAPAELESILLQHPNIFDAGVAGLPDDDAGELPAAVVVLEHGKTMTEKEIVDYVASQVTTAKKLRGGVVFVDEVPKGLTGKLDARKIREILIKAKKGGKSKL

The nature of assay [12]: S16 Schwann cell viability assay (CellTiter-Glo assay) (AID 624031).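 Also: cellular ATP luminescence as a viability measure; series mostly up to about 58 µM; plate controls were DMSO-treated cells for no effect and cell-free wells for full effect; nearly all actives have a fitted effect of over 70% in size.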 In short, it runs like this:
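Native S16 Schwann cells (rat), serum-containing medium, overnight attachment then 24 h drug exposure at 37 °C/5% CO2. CellTiter-Glo ATP signal; normalized to cell-free and vehicle wells.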
(In ATP-based viability assays light output follows the ATP content of the culture.)

A short description of assay [13]: S16 Schwann cell PMP22 intronic element firefly luciferase assay (AID 624032).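 Also: series mostly up to about 58 µM; plate controls were DMSO for no effect and PTC124 positive control mean for full effect; nearly all actives have a fitted effect of over 30% in size.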 The essentials:
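Rat S16 Schwann cells stably carrying firefly luciferase driven by a PMP22 intronic element, in 10% FBS, treated 24 h at 37 C. ONE-Glo luminescence normalized to PTC124 control and DMSO (0%); curves classed by r2, magnitude and activity.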

Assay [14] can be described thus: S16 Schwann cell PMP22 intronic element beta-lactamase assay (AID 624044; calls by dose curve;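 also: 0% = DMSO and -100% = potassium clavulanate positive control; nearly all actives have a fitted effect of over 15% in size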). In short, it runs like this: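 Beta-lactamase reporter under a PMP22 intronic regulatory element in stable S16 rat Schwann cells; 24 h compound exposure. 460 nm blue signal normalized between DMSO (0%) and potassium clavulanate, with 535 nm FRET tracking viability; curves classed by r2 and response.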

Assay [15] has as its target Peroxisome proliferator-activated receptor gamma (Homo sapiens) (UniProt P37231). In words: qHTS assay for small molecule antagonists of peroxisome proliferator-activated receptor gamma signaling (AID 588537; active = well fitted inhibition curve with a large enough effect in the signal ratio, with a control signal flat, not every such curve was filed as active; the % refers to the signal ratio;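 also: reporter cells co-stimulated with 50 nM rosiglitazone agonist during compound treatment; % of control where 0% means no effect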). In short, it runs like this: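 Read-out: CCF4 fluorescence (ex 405, em 460/530 nm) after 2 h at RT. Cells were HEK293 carrying a UAS-bla reporter and treated 16 h at 37 C with compound plus rosiglitazone (50 nM final). Normalized to rosiglitazone and DMSO.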

Assay [16] is described as follows: qHTS of Trypanosoma Brucei Inhibitors: LOPAC Validation (AID 624147). Also: 0% is about no effect. In short, it runs like this:
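In this concentration-response screen, enzyme-free wells defined baseline while DMSO plates tracked drift. Each reaction combined TbPYK, substrate, compound and 130 uM ADP for 45 min at room temperature. Kinase-Glo Plus luminescence gave the signal.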

Assay [17] deals with Glucagon-like peptide 1 receptor (Homo sapiens) (UniProt P43220). In words: qHTS of GLP-1 Receptor Agonists: LOPAC Validation (AID 624148).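 Also: 0% is about no effect; higher luminescence signal means agonism.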 The essentials: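 HEK293 cells stably co-expressing GLP-1R and a cAMP-responsive luciferase reporter, plated 12 hours before compound, then incubated 4-6 hr at 37 deg C. Luminescence read 12 min after detection reagent.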
Sequence of Glucagon-like peptide 1 receptor (Homo sapiens) (P43220 whole entry, looked up): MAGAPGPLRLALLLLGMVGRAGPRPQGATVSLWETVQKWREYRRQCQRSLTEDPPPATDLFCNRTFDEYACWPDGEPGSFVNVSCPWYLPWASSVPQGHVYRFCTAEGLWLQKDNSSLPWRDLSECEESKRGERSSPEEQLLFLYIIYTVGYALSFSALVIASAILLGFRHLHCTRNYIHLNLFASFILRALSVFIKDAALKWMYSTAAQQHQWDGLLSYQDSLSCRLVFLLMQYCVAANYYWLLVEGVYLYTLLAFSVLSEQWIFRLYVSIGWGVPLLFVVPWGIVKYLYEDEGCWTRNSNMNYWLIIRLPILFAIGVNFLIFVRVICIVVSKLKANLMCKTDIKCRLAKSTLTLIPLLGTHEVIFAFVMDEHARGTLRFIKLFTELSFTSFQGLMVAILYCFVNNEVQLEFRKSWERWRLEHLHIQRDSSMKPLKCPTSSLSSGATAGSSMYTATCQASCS
Assay [18] in a line: HTS Assay for Allosteric Antagonists of the Human D2 Dopamine Receptor: Hit Validation in HTRF (AID 624455).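 Also: stable D1 dopamine receptor cell line scored for blocking the D1 response; potency is read from the fitted curve at half-maximal effect.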 The essentials:
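Validation of hits used D1 receptor stably expressed in cells with HTRF detection of response inhibition; origin screen measured calcium flux following EC80 dopamine in a force-coupled, inducible Hek293 Trex D2 cell line.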
A general note: In TR-FRET formats the signal depends on donor and acceptor labels being close together.

Several values for one entry are separate records, joined by “and”; a condition that tells them apart may be missing. Identical values can stand only once. Records with an inconclusive call do not appear. Activity calls are given as the source filed them. Unless noted, calls follow the shape of the dose curve; as a rule, active = well fitted curve in the direction sought with a large enough effect; inconclusive = small, poorly fitted or top-dose-only effect, or another doubt; inactive = no such curve, though single readings can be large; an effect the other way counts as inactive or inconclusive.

Sequence of Voltage-gated inwardly rectifying potassium channel KCNH2 (Homo sapiens) (Q12809 whole entry, looked up): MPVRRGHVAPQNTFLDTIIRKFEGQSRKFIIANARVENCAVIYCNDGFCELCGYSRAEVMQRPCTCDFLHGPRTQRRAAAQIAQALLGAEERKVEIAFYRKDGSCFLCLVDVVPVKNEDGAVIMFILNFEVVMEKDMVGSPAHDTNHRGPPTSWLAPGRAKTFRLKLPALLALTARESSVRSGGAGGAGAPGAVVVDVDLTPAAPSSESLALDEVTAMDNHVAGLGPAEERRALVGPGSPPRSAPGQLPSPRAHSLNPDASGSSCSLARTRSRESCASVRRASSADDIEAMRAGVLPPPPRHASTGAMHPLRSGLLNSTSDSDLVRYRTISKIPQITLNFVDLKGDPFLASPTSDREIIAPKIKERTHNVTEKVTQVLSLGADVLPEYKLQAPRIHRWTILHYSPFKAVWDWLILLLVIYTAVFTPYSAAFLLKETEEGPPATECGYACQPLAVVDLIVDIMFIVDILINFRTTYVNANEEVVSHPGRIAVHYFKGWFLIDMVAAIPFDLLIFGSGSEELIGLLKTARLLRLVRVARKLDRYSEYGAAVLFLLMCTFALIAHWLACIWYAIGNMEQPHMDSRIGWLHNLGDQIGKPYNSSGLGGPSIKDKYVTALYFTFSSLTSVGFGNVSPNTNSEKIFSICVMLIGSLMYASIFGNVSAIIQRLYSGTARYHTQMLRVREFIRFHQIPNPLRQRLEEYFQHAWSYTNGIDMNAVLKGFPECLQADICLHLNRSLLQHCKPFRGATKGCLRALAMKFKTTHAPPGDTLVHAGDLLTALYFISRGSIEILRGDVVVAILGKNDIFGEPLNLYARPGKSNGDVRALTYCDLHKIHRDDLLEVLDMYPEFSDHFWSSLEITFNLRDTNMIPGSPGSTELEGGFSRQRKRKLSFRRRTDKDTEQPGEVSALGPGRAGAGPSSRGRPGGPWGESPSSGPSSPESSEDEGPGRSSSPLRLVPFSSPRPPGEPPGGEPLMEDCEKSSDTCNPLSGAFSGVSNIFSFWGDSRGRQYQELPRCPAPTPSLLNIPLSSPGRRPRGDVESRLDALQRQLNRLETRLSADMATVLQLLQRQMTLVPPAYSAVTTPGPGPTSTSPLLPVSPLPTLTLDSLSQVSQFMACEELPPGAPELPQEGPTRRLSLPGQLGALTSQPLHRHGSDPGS
Sequence of Peroxisome proliferator-activated receptor gamma (Homo sapiens) (P37231 whole entry, looked up): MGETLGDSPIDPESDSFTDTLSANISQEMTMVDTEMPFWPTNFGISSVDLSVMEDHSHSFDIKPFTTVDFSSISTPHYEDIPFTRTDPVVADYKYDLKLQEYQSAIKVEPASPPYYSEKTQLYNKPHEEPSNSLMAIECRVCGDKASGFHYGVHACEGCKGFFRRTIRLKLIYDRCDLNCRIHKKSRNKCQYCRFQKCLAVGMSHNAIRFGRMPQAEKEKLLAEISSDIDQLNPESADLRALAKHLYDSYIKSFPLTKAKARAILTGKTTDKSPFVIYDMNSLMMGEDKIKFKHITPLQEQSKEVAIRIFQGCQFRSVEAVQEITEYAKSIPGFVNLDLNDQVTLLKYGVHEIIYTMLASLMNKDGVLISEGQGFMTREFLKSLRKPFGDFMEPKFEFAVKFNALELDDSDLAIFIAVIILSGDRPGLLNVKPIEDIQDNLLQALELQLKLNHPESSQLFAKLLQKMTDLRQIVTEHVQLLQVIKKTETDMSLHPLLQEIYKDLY

Take `C[C@]12C=CC(=O)C=C1CC[C@@H]1[C@@H]2C(=O)C[C@@]2(C)[C@H]1CC[C@]2(O)C(=O)CO`: the molecule was classed as inactive in assay [1], in assay [2], in assay [3], in assay [5] and in assay [6]. The max response in [4] is 13.7%; in assay [7], 4.53%; in [8], -10.9% (inactive). The activity change % (negative = inhibition) in [9] is -0.0632% (inactive). The Potency entry in assay [10], in [11], in assay [12], in assay [13] and in [14] was “inactive” each time.

As to `N=C(N)c1ccc(OCCCCCOc2ccc(C(=N)N)cc2)cc1`, the outcome in assay [2], in assay [3], in assay [5] and in assay [6] was inactive. Also, in assay [4], the max response stood at 18.8%. Further, in assay [9], the activity change % (negative = inhibition) was -26.1% (inactive). Further, the Potency result in assay [11] and in [12] was “inactive” each time.

On to `CCC(=O)O[C@]1(C(=O)CCl)[C@@H](C)C[C@H]2[C@@H]3CCC4=CC(=O)C=C[C@]4(C)[C@@]3(F)[C@@H](O)C[C@@]21C`, for which the Potency entry in assay [10] was “inactive”.

With `C[C@@H](CN1CC(=O)NC(=O)C1)N1CC(=O)NC(=O)C1`, in [10], the Potency result is “inactive”.

As to `O=C(N[C@H](CO)[C@H](O)c1ccc([N+](=O)[O-])cc1)C(Cl)Cl`, the call in [1], in [5] and in [6] was inactive. Besides, the Potency entry in assay [15] and in [11] was “inactive” throughout. Further, the max response in assay [4] is -13.6%; in [7], -5.3% and -7.21%; in assay [8], 39.9% (inactive) and -11.1% (inactive). Further, the activity change % (negative = inhibition) in assay [9] was 0.142% (inactive) and 20.5% (inactive).

For the molecule `Cc1noc(NS(=O)(=O)c2ccc(N)cc2)c1C`, the call in [1], in [5] and in [6] was inactive. The Potency entry in assay [15], in assay [10], in assay [11], in assay [12] and in assay [13] was “inactive” each time. Further, the max response in assay [4] was 3.43%; in assay [7], 9.97% and -11.9%; in [8] it was 10.6% (inactive) and -8.28% (inactive).

Consider `Cc1ncc([N+](=O)[O-])n1CCO`, for which the call in [1], in [5] and in assay [6] was inactive. The max response was 1.6% in [4], -7.09% in [7] and 26.4% (inactive) in [8]. Further, the activity change % (negative = inhibition) in assay [9] is -13.7% (inactive). Moreover, the Potency result in assay [10], in [11], in assay [12] and in assay [13] was “inactive” in each case.

Turning to `NC(N)=NC(N)=NCCc1ccccc1`, the outcome in assay [1], in assay [5] and in assay [6] was inactive. For the same molecule, the Potency entry in assay [15], in assay [10], in assay [11], in assay [12] and in assay [13] was “inactive” throughout. Besides, the max response in [4] is 8.58% and 2.73%; in assay [7], 0.584% and 0.821%; in [8], 19.7% (inactive) and -15.5% (inactive).

On to `N[C@@H](Cc1ccc(O)c(O)c1)C(=O)O`, for which the result in [1], in assay [2], in assay [5], in assay [6], in assay [16] and in assay [17] was inactive. The Potency entry in assay [15] and in assay [14] was “inactive” in each case. For the same molecule, the max response in assay [4] is -21.2%; in [7], -19.3%; in [8] it was 0.985% (inactive). The activity change % (negative = inhibition) in assay [9] is -11.9% (inactive). Besides, the Potency in assay [18] is 8.2 µM (active).
